Measured values: the supplement of paper PMC3334620
Whole data set: some 33,000 sequences, median “E-score (-0.5 to 0.5)” near -0.012, cut for the highest 2% near 0.27. Only a selection was taken, and the highest values are over-represented in it overall.

Target: T1, Vhr1 (UniProt P40522)
T1 sequence: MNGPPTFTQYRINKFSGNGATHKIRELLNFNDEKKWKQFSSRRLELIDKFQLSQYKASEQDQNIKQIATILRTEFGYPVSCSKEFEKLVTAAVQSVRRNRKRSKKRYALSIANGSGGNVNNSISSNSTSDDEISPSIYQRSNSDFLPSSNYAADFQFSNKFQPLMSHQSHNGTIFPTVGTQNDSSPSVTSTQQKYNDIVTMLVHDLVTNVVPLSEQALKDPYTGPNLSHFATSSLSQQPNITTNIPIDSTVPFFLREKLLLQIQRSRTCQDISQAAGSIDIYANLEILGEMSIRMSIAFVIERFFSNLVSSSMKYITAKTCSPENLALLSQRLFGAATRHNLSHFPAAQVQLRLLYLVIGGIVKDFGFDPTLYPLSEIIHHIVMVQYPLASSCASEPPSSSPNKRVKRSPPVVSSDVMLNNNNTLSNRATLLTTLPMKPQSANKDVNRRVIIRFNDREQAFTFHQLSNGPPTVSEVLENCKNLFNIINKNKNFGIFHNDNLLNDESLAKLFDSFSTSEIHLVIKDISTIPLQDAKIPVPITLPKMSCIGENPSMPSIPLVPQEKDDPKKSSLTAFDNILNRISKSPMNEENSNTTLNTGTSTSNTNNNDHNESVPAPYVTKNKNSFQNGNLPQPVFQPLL
Test: PBM E-score (8-mer binding enrichment) (E-score (-0.5 to 0.5)); higher = stronger / more preferred TF binding
Conditions: protein concentration: 200 nM; construct: GST-full length
Experimental: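 Universal 'all 10-mer' protein binding microarrays (Agilent AMADID 015681) probed with GST-tagged S. cerevisiae TFs (full-length or DBD) made by in vitro transcription/translation (PURExpress), about 100-200 nM. Bound TF was detected with fluorescent anti-GST. Each ungapped 8-mer (which stands for itself and its reverse complement) is scored by the PBM enrichment score (E-score), a modified Wilcoxon-Mann-Whitney statistic from -0.5 to +0.5, computed with the Universal PBM Analysis Suite. Scale: above 0.35 generally sequence-specific binding.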

| Sequence | PBM E-score |
| --- | --- |
| AAGTTTGT | -0.034 |
| AGTTGCAT | -0.0357 |
| GGAATTCC | -0.279 |
| CTAAGCCA | -0.0787 |
| ACACATGG | 0.215 |
| CCATAGGC | -0.172 |
| AGGATGAT | 0.309 |
| GTGGCTCA | 0.277 |
| GTGATTCA | 0.408 |
| CACTCCTA | -0.262 |
| ACAGTTCA | 0.0273 |
| TATCAACA | 0.172 |
| GCTTGCAC | -0.0624 |
| TCCCGGGA | -0.0779 |
| GCCTGCGA | -0.00738 |
| AGAACTTC | -0.182 |
| CTGATGAC | 0.19 |
| ATAATCAA | 0.0618 |
| GACTCCTC | 0.4 |
| CTTGGCCA | -0.0546 |
| GCGGGTGA | 0.293 |
| ATCAGACC | 0.0881 |

| Sequence | PBM E-score |
| --- | --- |
| GGATAACC | -0.112 |
| AAGTCATT | -0.0196 |
| GGAGAAAA | -0.292 |
| AGAATCCT | -0.231 |
| TATGCTCA | 0.0368 |
| AATCACGC | 0.354 |
| CGTAGTCC | -0.0429 |
| GACAGCTC | -0.0639 |
| GACGAGAC | -0.0155 |
| ACTATGAA | 0.0955 |
| AGTCATAG | 0.407 |
| CCTGCACA | -0.0959 |
| CTAGTCAC | 0.34 |
| CGCGCGCA | 0.259 |
| CGGAGATC | -0.0653 |
| CGGCCTCA | 0.024 |
| GTCACGCA | 0.0821 |
| ATGATTAG | 0.317 |
| TCCCTGCA | 0.0302 |
| ACTCGGAG | 0.29 |
| GTATATAC | 0.0568 |
| AAACTGGG | -0.192 |

| Sequence | PBM E-score |
| --- | --- |
| ATGACTTG | 0.268 |
| GGTCACTA | -0.0218 |
| CGTCGCGC | 0.0614 |
| AACTGAAT | 0.00051 |
| GCAGCGAC | 0.167 |
| ACAGTATC | -0.14 |
| ACTACAAG | -0.00586 |
| ATCATCAG | 0.0874 |
| CCACTCGA | 0.0905 |
| AATCATTG | 0.283 |
| ATGGTCCG | 0.175 |
| CCCCACTC | 0.128 |
| AACTGGGC | -0.165 |
| CGTCACTC | -0.0595 |
| AACCATGC | 0.234 |
| ATTGAGAA | 0.113 |
| AATCAATC | 0.186 |
| AACCCACG | 0.0933 |
| CGAATCTC | -0.0376 |
| CAACAATC | 0.273 |
| AATGAGTA | 0.223 |
| CGGGAGTA | 0.00502 |

| Sequence | PBM E-score |
| --- | --- |
| ACATCTAC | 0.155 |
| CGTCTCCA | 0.149 |
| TCTACTCA | 0.112 |
| AGGACTGC | -0.19 |
| ACGACTAA | 0.194 |
| CGTCAGGA | -0.0893 |
| TAATCAGA | 0.146 |
| AAGTGTGA | 0.0182 |
| CCTTCGCC | -0.031 |
| AGTGTGAG | 0.147 |
| AATAGTCA | 0.344 |
| AATGACTG | 0.271 |
| GAGCGAAA | 0.0518 |
| CCGGCTCA | 0.0508 |
| GCGCGCAA | 0.3 |
| CCGCCCCA | 0.349 |
| AGCGAGTC | 0.275 |
| AATGACTC | 0.463 |
| GGCTATGA | 0.0249 |
| CGCCTATA | -0.135 |
| CGTACTCC | -0.0124 |
| AAGCGATT | -0.0711 |

| Sequence | PBM E-score |
| --- | --- |
| AAGTTGTG | -0.00706 |
| ACCGCGGG | 0.312 |
| CTTTATCA | -0.157 |
| AGAAAATG | -0.163 |
| AAGTCACG | 0.336 |
| GATAATGC | 0.114 |
| CATGTTGC | 0.0935 |
| CGTACTAA | 0.153 |
| GGGAGTCA | 0.47 |
| AGGGGCGC | 0.0808 |
| CAGAGTCC | 0.0441 |
| CCGGAGTA | 0.0674 |
| ATCCCCAC | 0.122 |
| AGAGAGTC | 0.215 |
| CTGGGTAC | 0.196 |
| CATAATCA | 0.308 |
| CCTCACAA | 0.115 |
| CTAGGTTC | -0.0959 |
| CGTTTTTC | -0.141 |
| AACCCACC | 0.313 |
| AGTGAGTA | 0.192 |
| CTGACCCC | -0.0745 |
